# Screening results deposited in PubChem BioAssay by National Center for Advancing Translational Sciences (NCATS).
# D2 ag-1: agonists of human D2 dopamine receptor | AID 485358 | P14416 | HEK293 T-REx D2 cells, calcium flux agonist mode | activation, % at 2 µM | actives 0.53% (n = 340,000);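 active = activation over 3 SD above normal in the single-dose calcium agonist read, cut at about 30% in these data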; note: 0% is about no effect
# Target sequence (P14416 whole entry, looked up): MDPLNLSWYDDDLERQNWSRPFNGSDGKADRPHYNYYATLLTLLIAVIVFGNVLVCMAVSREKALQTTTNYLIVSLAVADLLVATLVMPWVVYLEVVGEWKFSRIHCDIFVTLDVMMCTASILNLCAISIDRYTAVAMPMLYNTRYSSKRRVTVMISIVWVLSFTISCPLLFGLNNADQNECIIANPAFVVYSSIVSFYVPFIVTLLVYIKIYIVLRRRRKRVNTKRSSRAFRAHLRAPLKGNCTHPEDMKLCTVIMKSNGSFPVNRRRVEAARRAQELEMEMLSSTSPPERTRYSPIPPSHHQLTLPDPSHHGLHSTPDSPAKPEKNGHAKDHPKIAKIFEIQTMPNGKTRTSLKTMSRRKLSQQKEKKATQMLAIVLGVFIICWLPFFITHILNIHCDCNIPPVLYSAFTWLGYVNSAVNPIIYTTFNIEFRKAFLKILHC
#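 HEK293 Trex D2 cells, tetracycline-induced, o/n 30 C 5% CO2; no-wash Ca dye, RT 30–90 min; 10-cycle baseline, 23 nl cpd added, kinetic Ca read 180 s; agonist hits = positive Ca response.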
# D2 PAM-1: D2 dopamine receptor (human) potentiation | AID 485347 | HEK293 T-REx D2, calcium flux, EC20 dopamine potentiation | potentiation, % at 10 µM | P14416 | actives 0.34% (n = 340,000);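 active = potentiation over 3 SD above the plate norm, cut at about 30% in these data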; note: 0% is about no effect
#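 Using a no-wash calcium dye in inducible, force-coupled HEK293 Trex cells expressing D2, we tracked fluorescence each second for 180 s after compound, then for 180 s after EC20 dopamine to detect augmented signalling.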
# D2 antag: antagonists of human D2 dopamine receptor. P14416. HEK293 TREx D2 cells, calcium flux, dopamine EC80. inhibition, % at 10 µM. actives 2% (n = 340,000); in the data active = inhibition above about 30%; inactive = below that, where a call was filed; note: 0% is about no effect
#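 Calcium flux kinetic readout in an inducible HEK293 TREx D2 line plated overnight at 30 C. After 180 s compound exposure, an EC80 dopamine challenge follows with another 180 s kinetic read to detect antagonism.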
# D2 PAM-2: human D2 receptor positive allosteric modulation | P14416 | AID 624464 | potentiation, % (no concentration beside the values) | DiscoveRx D2 beta-arrestin cells, luminescence, 90 min; 100% = 57 uM dopamine signal | actives 0.23% (n = 360,000); in the data active = potentiation above about 50%; inconclusive = mostly about 30% to 49%
#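 D2 cells co-treated with compound plus 50 nM dopamine (EC20) for 90 min at 37 deg C to detect potentiation. Beta-arrestin recruitment was read as enzyme-fragment luminescence after 1 h at ambient temperature. Full response was set by 57 uM dopamine.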
# D2 ag-2: activates the human D2 dopamine receptor; P14416; DiscoveRx PathHunter D2 beta-arrestin, luminescence, 90 min; 100% = 57 uM dopamine signal; activation, % (no concentration beside the values); actives 0.084% (n = 360,000); AID 624465; in the data active = activation above about 40%; inconclusive = between about 15% and that limit
#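 Agonist mode: compounds alone added to overnight-plated D2 PathHunter cells for 90 min at 37 C, with 57 uM final dopamine (EC100) defining full response. Beta-arrestin recruitment detected by chemiluminescent reagent, read after 1 h at ambient temperature.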
# * hit, by the source's call; ? = inconclusive; · = no result given. The list is not random: actives were taken first. Their share in the collection is about 2.4%.
SMILES,D2 ag-1,D2 PAM-1,D2 antag,D2 PAM-2,D2 ag-2
CCc1ccc(-n2nc(C)c3c2NC(=O)CSC3c2ccc(OC)cc2OC)cc1 (centres undefined),-1,-19,·,·,·
CC(=O)NC1CC2CCC(C1)N2 (centres undefined),0,36*,12,-13,0
CC(C)(C)C(=O)OC[N+](C)(C)CCOC(=O)C(O)(c1ccccc1)C1CCCC1 (centres undefined),0,-8,19,-15,11
CN(C)C1(CNC(=O)c2ccc(NS(=O)(=O)c3ccc(Cl)c(Cl)c3)cc2)CCCCC1,1,0,8,-3,-1
O=C1NC(=S)NC(=O)C1=Cc1cccc2cc3ccccc3cc12,0,10,9,-60,-10
O=C(Cc1ccccc1)N1CCN(Cc2ccc([N+](=O)[O-])cc2)CC1,0,-2,1,-5,-3
CCC1(c2cccc(O)c2)CCCCN(C)C1 (centres undefined),1,-9,39*,-3,-2
N#Cc1cc2c(nc1SCC(=O)Nc1ccc(F)c(Cl)c1)C1CCN2CC1,0,3,·,·,·
O=c1c2ccccc2nc(/C=C/c2ccc(F)cc2)n1-c1ccccn1,0,7,-17,-4,-4
COc1cc2c(cc1O)[C@@H]1Cc3ccc(OC)c(O)c3CN1CC2,-1,-12,75*,-5,9
Oc1ccc(C[C@H]2NCCc3cc(O)c(O)cc32)cc1O,5,-37,85*,-22,7
COc1cc(CN2CC=C(c3ccc(F)cc3)CC2)cc(OC)c1,0,-30,81*,-2,-2
CCN1CCN(c2ccc(N)cc2C)CC1,4,-10,13,-18,-3
CN1C(=O)CN=C(c2ccc[nH]2)c2cc(Cl)ccc21 (tested in a mixture with another compound),·,·,·,-7,-2
c1ccc(CN2CCc3nc4ccccc4cc3C2)cc1,78*,-28,76*,27,95*
CCCC1=Nc2cc(C(=O)NCCCN(CC)CC)ccc2Sc2ccccc21,1,-13,·,·,·
CNCCc1ccc(O)c(O)c1,·,·,·,66*,76*
CCN1CC=C(c2c[nH]c3ccccc23)CC1,0,-21,83*,-38,-3
N#Cc1ccccc1NC(=O)c1cccn(Cc2ccccc2)c1=O,1,17,·,·,·
O=Cc1c(C(=O)O)n(Cc2ccc(Cl)cc2)c2ccccc12,31*,-7,5,-11,-1
CN1CC(C(=O)c2ccc(F)cc2)C(c2ccc(F)cc2)C1 (centres undefined),1,-46,100*,-28,-8
CC(C)[C@@]1(NC(=O)[C@@H]2C=C3c4cccc5[nH]cc(c45)C[C@H]3N(C)C2)O[C@@]2(O)[C@@H]3CCCN3C(=O)[C@H](Cc3ccccc3)N2C1=O,64*,-29,80*,·,·
COc1ccc(-n2c(/C=C\c3ccccc3F)nc3ccccc3c2=O)cc1OC,0,-7,·,·,·
Cc1ccccc1-n1nc(C)c2c1NC(=O)CSC2c1ccc(N(C)C)cc1 (centres undefined),3,5,·,·,·
CCNC(=O)NC(=O)C(C)OC(=O)c1c(C)nn(Cc2ccccc2Cl)c1Cl (centres undefined),-1,-5,5,-10,0
SMILES,D2 ag-1,D2 PAM-1,D2 antag,D2 PAM-2,D2 ag-2
CN1/C(=C\C=C2C(=O)NC(=S)NC2=O)C(C)(C)c2ccccc21,128*,7,31*,7,-2
Cc1cc(-n2c(/C=C/c3cccs3)nc3ccccc3c2=O)ccc1Br,1,9,·,·,·
CCOc1ccc(CN(CCc2ccc3c(c2)OCO3)Cc2cccc(Br)c2)cc1,·,1,·,·,·
Cc1ccsc1C(=O)C1CCCN(Cc2cccc(-n3cccn3)c2)C1 (centres undefined),0,14,-9,-7,-5
CC(C)OP(=O)(OC(C)C)C(O)c1ccc(Br)cc1 (centres undefined),-1,-4,0,104*,12
N#CC1(c2ccccc2)CCN(C2CC(=O)N(c3ccc(F)cc3)C2=O)CC1 (centres undefined),1,31*,-16,-5,5
N=Cc1c(O)n(-c2ccccc2)c(=O)n(-c2ccccc2)c1=O,1,24,-9,64*,-6
